A selection: hits, their analogues and other compounds. The true share with any hit is near 21%.
IL-1B inflam inh: inflammasome signaling inhibition, IL-1 beta readout; AID 743279; activity change, % at 57.5 µM; THP-1 LPS/ATP IL-1B secretion, AlphaLISA, 16 h; stronger effect = lower value; hit rate 4.7% among 360,000; in the data active = activity change below about -50%; inconclusive = mostly about -30% to -49%; note: % is set by controls: 0 for no effect and ±100 for the full control effect
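THP-1 cells pretreated 1 hr with compounds (up to 57.5 uM final), then stimulated with LPS (250 ng/mL final) plus ATP (1.25 mM final); secreted IL-1B measured by AlphaLISA after 16 hr, decreased signal indicating inhibition.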
D3 ag: agonists of human D3 dopamine receptor | P35462 | hit rate 0.58% among 410,000 | AID 652048 | D3R DiscoveRx beta-arrestin cells, luminescence, 90 min | max activation, %; in the data active = max activation above about 30%; note: 0% is about no effect
Target sequence (P35462 whole entry, looked up): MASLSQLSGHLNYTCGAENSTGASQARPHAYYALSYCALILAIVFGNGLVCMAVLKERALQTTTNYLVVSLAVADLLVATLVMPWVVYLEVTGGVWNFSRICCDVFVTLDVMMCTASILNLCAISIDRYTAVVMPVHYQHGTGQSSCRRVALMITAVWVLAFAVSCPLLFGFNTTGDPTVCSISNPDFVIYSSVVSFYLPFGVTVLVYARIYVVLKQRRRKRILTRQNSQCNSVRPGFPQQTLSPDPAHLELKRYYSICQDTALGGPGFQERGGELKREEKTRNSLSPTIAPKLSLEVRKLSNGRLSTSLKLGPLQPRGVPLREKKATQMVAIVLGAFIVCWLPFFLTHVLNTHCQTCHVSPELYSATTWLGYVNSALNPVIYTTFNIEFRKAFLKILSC
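Cells at 1500/well, incubated overnight, then treated with pinned compounds (dopamine as control) for 90 min at 37 degrees C. DiscoveRx reagent added for 30 - 60 minutes at room temperature; luminescence read.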
TDP1 cell CPT: growth inhibition of DT40 Tdp1-/-;hTDP1 cells with camptothecin (screen for TDP1 inhibitors); AID 686979; hit rate 12% among 420,000; chicken DT40 Tdp1-/-;hTDP1 cells + 20 nM CPT, ATP luminescence, 48 h; Potency, µM (top dose mostly 46.2 µM), inactives show at the top dose activity change, negative = growth inhibition, hits mostly inhibitors; note: potency is the fitted concentration of half-maximal effect; % is set by controls: 0 for no effect and ±100 for the full control effect; nearly all actives have a fitted effect of over 55% in size
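Cell growth measured by CellTiter-Glo luminescence after a minimum 48 h, 37 C compound exposure with 20 nM CPT in Tdp1-knockout DT40 cells stably expressing hTDP1, seeded 400/well; qHTS titration format.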
DT40 TDP1 no CPT: qHTS for Inhibitors of human tyrosyl-DNA phosphodiesterase 1 (TDP1): qHTS in cells in absence of CPT; DT40 Tdp1-/- hTDP1 cells, no CPT, ATP luminescence, 48 h; Potency, µM (titrated, usually from 46.2 µM), for inactives: at the highest dose activity change, negative = growth inhibition, hits mostly inhibitors; hit rate 15% among 420,000; AID 686978, 2013; note: potency is the fitted concentration of half-maximal effect; % is set by controls: 0 for no effect and ±100 for the full control effect; nearly all actives have a fitted effect of over 55% in size
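Chicken DT40 Tdp1-/- cells complemented with human TDP1, screened without camptothecin (DMSO vehicle only), 400 cells/well. Compounds pin-transferred, cells incubated at 37 °C for at least 48 hr. Growth read as ATP-dependent luminescence (CellTiter-Glo, 30 min at RT).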
ClpP mod: qHTS Assay for Activators of ClpP | Potency, µM (highest dose often 57.5 µM), for the others: at the highest dose activity change, negative = active | purified B. subtilis ClpP, FRET peptide cleavage, 20 min | ATP-dependent Clp protease proteolytic subunit (Bacillus subtilis (strain 168)), P80244 | hit rate 1.9% among 340,000 | AID 651965, 2013; active = well fitted falling curve with a large enough effect; inconclusive = small, poorly fitted or top-dose-only effect; inactive = no such curve, though single readings can be large or run the other way; note: potency is the fitted concentration of half-maximal effect; the source files actives as falling curves though it sought activators and does not explain the sign; nearly all actives have a fitted effect of over 65% in size
Target sequence (P80244 whole entry, looked up): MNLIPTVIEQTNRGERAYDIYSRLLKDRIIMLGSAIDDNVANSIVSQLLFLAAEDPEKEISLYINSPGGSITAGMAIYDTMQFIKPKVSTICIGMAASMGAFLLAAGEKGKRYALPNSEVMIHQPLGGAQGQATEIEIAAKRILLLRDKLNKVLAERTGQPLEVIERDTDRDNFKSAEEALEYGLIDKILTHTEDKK
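Buffer: 100 mM Tris/HCl pH8, 100 mM KCl, 0.05% low protease BSA, 2.5% glycerol, 0.01% Tween-20. ClpP 10 microg/mL final; 20 min RT; delta FRET normalized to ADEP and DMSO controls.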
D3 antag: antagonists of human D3 dopamine receptor; D3R cells, DiscoveRx beta-arrestin luminescence, antagonist mode; stronger effect = lower value; max response, negative = inhibition, %; hit rate 2.5% among 360,000; AID 652054; in the data active = max response below about -50%; inconclusive = no clear call, values can overlap the other calls; note: % is set by controls: 0 for no effect and ±100 for the full control effect
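Cells plated overnight at 1500 cells/well, then exposed to library compounds with dopamine controls for 90 minutes at 37 degrees C. DiscoveRx reagent added for 30–60 minutes at room temperature; luminescence read, quantitative HTS format.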
* marks the source's active call; other numbers are inactive results; ? = inconclusive; / = not tested or not shown. Unless noted, calls come from the whole dose curve; as a rule, active = well fitted inhibition curve with a large enough effect; inconclusive = small, poorly fitted or top-dose-only effect; inactive = flat fitted curve, though single readings scatter.

SMILES	IL-1B inflam inh	D3 ag	TDP1 cell CPT	DT40 TDP1 no CPT	ClpP mod	D3 antag
COc1ccc(-c2nc3cnc(N(C)C)nc3n(Cc3ccc(F)cc3)c2=O)cc1	/	/	-8%	-1%	/	/
CN(CC(=O)Nc1ccc(Cl)c(C(F)(F)F)c1)C(=O)C1(c2ccccc2)CC1	-57*	-21	?	16µM*	1%	-3
CC(C)CN1CCCC2(CCN(C(=O)c3cc(C(F)(F)F)cc(C(F)(F)F)c3)CC2)C1	/	/	-9%	-25%	/	/
CN(C)/C=C/C(=O)c1ccc2noc(-c3ccccc3)c2c1	-52*	5	?	?	/	-8
CC(=O)NCCNC(=O)C1Cc2c(-c3ccccc3)ccnc2O1 (stereo not drawn)	9	-2	-18%	-7%	-6%	?
CC1CCc2c(sc(Nc3nc4c(F)cccc4s3)c2C(N)=O)C1 (stereo not drawn)	-78*	2	?	16µM*	?	21
Cc1onc(-c2c(Cl)cccc2Cl)c1C(=O)Nc1nccs1	27	0	?	?	/	15
CCOC(=O)C1=CCC(c2ccccc2C)N(S(=O)(=O)c2ccc(C)cc2)C1 (stereo not drawn)	52	-9	10µM*	15µM*	-6%	-50*
Cc1cc(S(=O)(=O)/N=C(\N)c2ccc(C(N)=O)cc2)cc(C)c1F	-2	-1	4%	-13%	1%	-12
COc1cccc(C(=O)Nc2ccc(N3CCN(Cc4ccccc4)CC3)cc2)c1	?	-1	?	?	2%	?
Cc1ccccc1C(C(=O)NCc1ccccc1)N(Cc1ccco1)C(=O)c1ccccn1 (stereo not drawn)	-15	2	?	15µM*	-1%	-9
Cc1cc(C)nc(N/N=C/C(Cl)=C/c2ccccc2)n1	-51*	4	?	-23%	-2%	9
O=C(CSc1cn(CCNC(=O)c2c(F)cccc2F)c2ccccc12)Nc1ccccc1F	/	1	?	21µM*	1%	/
CCOC(=O)Cc1nnc2c(Nc3ccccc3F)nc3nonc3n12	8	8	23µM*	23µM*	1%	8
Cc1ccsc1CN(C)CC(=O)Nc1ccccc1C(=O)NC1CC1	14	2	12%	0%	?	23
O=C(/C=C/c1ccc2c(c1)OCO2)N1CCN(c2n[nH]c(=O)[nH]c2=O)CC1	8	6	-16%	-9%	/	0
CC(C)C[C@@H](COCc1ccc(F)cc1)N1CCN(C(=O)c2cccc(C(F)(F)F)c2)CCC1=O	-13	13	?	?	2%	48
CCOc1ccc(NC(=O)C2CCN(S(=O)(=O)c3c(C)noc3C)CC2)cc1	15	-3	?	-14%	0%	-14
CC(=O)C1=CCC(c2ccccc2F)N(S(=O)(=O)c2ccc(C)cc2)C1 (stereo not drawn)	?	7	?	?	2%	-8
COc1ccccc1/C=C/C(=O)OCCCN(C)C	27	-7	7%	3%	/	5
CN(C(=O)c1ccncc1)C1CCCCC1	16	-6	0%	-8%	/	2
C=C1C(N)CC2CC1C2(C)C (stereo not drawn)	/	/	6%	-4%	/	/
O=[N+]([O-])c1cccc(-n2nnnc2CNCc2ccccc2)c1	?	4	1%	-16%	0%	-4
COc1ccc(S(=O)(=O)N2CCOCC2)cc1NC(=O)CN1CCCc2ccccc21	10	1	?	?	/	3
Cc1ccc(S(=O)(=O)N2CCN(c3ncnc4sccc34)CC2)cc1	-10	3	7.3µM*	3.3µM*	1%	14
SMILES	IL-1B inflam inh	D3 ag	TDP1 cell CPT	DT40 TDP1 no CPT	ClpP mod	D3 antag
CCCCCCN1C[C@@H](O)[C@H](n2cc(C3CC3)nn2)C[C@@H]1c1ccc(OC)cc1	16	7	?	?	2%	-10
COc1ccc(-c2cc(C(=O)Nc3c(C)n(C)n(-c4ccccc4)c3=O)c3ccccc3n2)cc1OC	3	23	?	15µM*	-3%	2
CC1CC[C@@]2(OC1)OC1CC3C4CC[C@@H]5CC(O)CC[C@@]5(C)C4CC[C@]3(C)C1C2C (stereo partly drawn)	/	/	3%	-4%	/	/
CC(NCc1ccccc1Cl)C(=O)Nc1ccc(C#N)cc1 (stereo not drawn)	-21	1	-1%	-11%	/	0
CCC(=O)OC(OP(=O)(CCCCc1ccccc1)CC(=O)N1C[C@H](C2CCCCC2)C[C@H]1C(=O)O)C(C)C (stereo partly drawn)	/	12	8%	-5%	/	/
CCCCCCCCN1C(=O)[C@H](CC(=O)NCc2cccc(C(F)(F)F)c2)C[C@@]2(C(=O)OC)CC(C)(C)CC=C12	-22	10	12µM*	10µM*	3%	48
Cc1cc(C)c(NC(=O)Cn2c(=O)nc(-c3ccccc3)c3cc(Cl)ccc32)c(C)c1	/	2	5%	?	-5%	/
CCOC(=O)Nc1ccc2c(c1)N(C(=O)N(C)C)c1ccccc1CC2	0	-21	?	29µM*	-6%	?
CCOc1ccc(/C=C/C(=O)N(C)CC(=O)Nc2cccc(F)c2)cc1OCC	25	-2	10%	-5%	4%	13
CCc1cccc(NC(=O)CCNS(=O)(=O)c2ccc3c(c2)CCN3C(C)=O)c1	/	1	?	-27%	1%	/
Cc1ccc(-c2nnn(CC(=O)N(c3ccc(F)cc3)C(C(=O)NC3CCCC3)c3ccco3)n2)o1 (stereo not drawn)	93	-13	15µM*	?	-1%	-25
O=C(N/N=C/C(Br)=C/c1ccccc1)C(O)c1ccccc1 (stereo not drawn)	-20	5	5.8µM*	8.2µM*	/	1
COC(=O)[C@@]12CCCN1[C@H](c1ccc(-c3ccc4c(c3)OCO4)cc1)[C@H]1C(=O)N(C)C(=O)[C@H]12	8	-24	?	?	-2%	-13
CCN(CC)CCNC(=O)c1cc2c(-c3ccc(Cl)cc3)nn(C)c2s1	-90*	-16	?	?	5%	?
